PubChem BioAssay AID720565 (National Center for Advancing Translational Sciences (NCATS), 2013)
Several values for one entry are separate records, joined by “and”; a condition that tells them apart may be missing. Equal values may be shown once. Results filed as inconclusive are left out. Activity calls are given as the source filed them. Calls follow the shape of the dose curve; as a rule, active = well fitted activation curve with a large enough effect; inconclusive = small, poorly fitted or top-dose-only effect; inactive = no such curve, though single readings can be large or run the other way.

Assay: qHTS for small molecules that induce genotoxicity in ELG1 expressing cells: Confirmatory Assay for Cherry-picked Compounds; also: nearly all actives have a fitted effect of over 35% in size
Conditions: ELG1-luciferase reporter cells, luminescence, 16 h; series mostly up to 46.1 µM
How it was run: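 Activation readout: ONE-Glo luciferase signal from ELG1 reporter cells, 2,000 per well, after 16 hr compound incubation at 37 C. Increased ELG1-driven luminescence reflects genetic stress.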
Potency is read from the fitted curve at half-maximal effect.

SMILES | Potency
O=c1nc2sc3ccccc3n2c(=O)n1-c1cccc(Cl)c1 | 5 µM (active)
COc1ccc(/C=C/c2ccc3ccccc3n2)c(OC)c1 | 0.25 µM (active)
CC1CCC(NC(=O)CN2C(=O)NC(C)(C)C2=O)CC1 (stereo not drawn) | inactive
Cc1cc(C(=O)Nc2ccc(Br)cn2)sc1C | 2.5 µM (active)
Cc1ccccc1NC(=O)CSc1nc2ccccc2o1 | inactive
Cc1ccc(NC(=O)c2ccc(OC(=O)c3cc4ccccc4o3)cc2)cc1 | 8.89 µM (active)
CCCC(=O)Oc1ccc2[nH]c(C(=O)c3cc4ccccc4[nH]3)cc2c1 | 6.28 µM (active)
CCCCCCC[C@@H](C/C=C/CCC(=O)N(C)C/C(=C/Cl)C/C(=C\C(=O)N1CC(OC)=CC1=O)OC)OC | 1.99 µM (active)
N#Cc1ccsc1NC(=O)CSc1nncs1 | 12.5 µM (active)
O=C(CSc1nnc(-c2ccc(O)cc2)o1)Nc1ccccc1Br | 14.1 µM (active)
Cn1cccc1C(=O)OCC(=O)c1c[nH]c2ccccc12 | 5.6 µM (active)
COc1ccc(-c2nc(-c3cccnc3)no2)cc1 | 3.97 µM (active)
CC(=O)c1cc(F)ccc1OCC(=O)Nc1ccc2c(c1)OCO2 | 6.28 µM (active)
c1nc(CCO[C@H]2CCCCO2)cc2cc3c(cc12)OCO3 | 0.281 µM (active)
CN(C)c1ccc(C(=O)OCC(=O)c2ccc[nH]2)cc1 | 14.1 µM (active)
O=C(CSc1nnc(Cc2ccccc2)o1)Nc1ccc(Br)cn1 | inactive
Cc1ccc(NC(=O)c2ccc(OC(=O)c3ccco3)cc2)cc1 | 11.5 µM (active) and 14.1 µM (active)
CC(=O)c1cc2c(cc1NC(=O)CSc1nc3ccccc3o1)OCO2 | inactive
CCOC(=O)N1CCN(C(=O)CSCC(=O)Nc2nc(-c3ccccc3)cs2)CC1 | inactive

SMILES | Potency
Cc1ccc2nc(-c3ccc(C)c(NC(=O)COc4ccc(Br)cc4)c3)oc2c1 | 2.5 µM (active)
Cc1ccc(C(=O)Cn2c3c(sc2=N)CCCC3)cc1 | 0.141 µM (active)
Nc1ccc2cccnc2c1 | 1.77 µM (active)
COc1ccc(/C=C/C(=O)O/N=C(\N)c2ccccn2)cc1OC | 14.1 µM (active)
C(=C\c1ccc2ccccc2n1)/c1ccc2ccccc2n1 | 0.792 µM (active)
O=C(CSc1nnc(-c2csc3c2CCCC3)o1)Nc1ccccc1 | 575 nM (active) and 561 nM (active)
Cc1ccc2c(c1)sc1nc(=O)n(-c3ccccc3)c(=O)n12 | 3.54 µM (active)
COc1ccc(/C=C/c2cnc3ccccc3n2)cc1OC | 0.112 µM (active)
CCOC(=O)c1c(C)[nH]c(C(=O)NNC(=O)c2ccccc2F)c1C | 12.5 µM (active)
CN(C)c1ccc(/C=C/c2ccc3ccccc3[n+]2[O-])cc1 | 0.0792 µM (active)
Cc1c(C(=O)Nc2nccs2)oc2ccc(Br)cc12 | 11.2 µM (active)
COc1ccc(-c2nnc(SC(C)C(=O)Nc3cccc(Cl)c3)o2)cc1 (stereo not drawn) | 12.5 µM (active)
CC(=O)c1c(C)[nH]c(C(=O)Nc2cccc(S(=O)(=O)N3CCCC3)c2)c1C | 15.8 µM (active)
Fc1ccc2cc(CCO[C@H]3CCCCO3)ncc2c1 | 3.97 µM (active)
O=C(N[C@H]1/C=C\[C@@H](O)CCCC1)OCc1ccccc1 | 9.96 µM (active)
COc1ccc(S(=O)(=O)Nc2cccc3cccnc23)c([N+](=O)[O-])c1 | inactive
C=CCn1c(C)cc(C(=O)COC(=O)c2n[nH]c(=O)c3ccccc23)c1C | 2.81 µM (active)
CC(=O)OCC1=C[C@H]2[C@@H]3C(C)(C)[C@]3(OC(C)=O)C[C@@H](C)[C@]2(O)[C@@H]2C=C(C)C(=O)[C@@]2(O)C1 | 2.23 µM (active)
COc1cc(C)c2c(=O)cc(-c3ccccc3)oc2c1 | 6.28 µM (active)
